Source: PubChem (Johns Hopkins Ion Channel Center)
Sampled rows, rich in hits. Any-hit rate of the full collection: about 1.6%.
KCNQ2 pot: potentiators of rat KCNQ2 potassium channel | Potassium voltage-gated channel subfamily KQT member 2 (Rattus norvegicus), O88943 | CHO-K1 KCNQ2, FluxOR thallium flux fluorescence; stronger effect = higher value | B-score at 10 µM | 0.54% of 310,000 active | AID 2239, 2010;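 active = fluorescence ratio B-score at least 3 SD of library B-scores, with initial fluorescence B-score within 3 of them, cut at about 5.3 in these data; same plate scores as AID 2156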;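 note: B-score of peak minus minimum over baseline fluorescence ratio after K+ and Tl+ stimulus; positive B-score means potentiation of KCNQ2 with more thallium influx and brighter signal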
Target sequence (O88943 whole entry, looked up): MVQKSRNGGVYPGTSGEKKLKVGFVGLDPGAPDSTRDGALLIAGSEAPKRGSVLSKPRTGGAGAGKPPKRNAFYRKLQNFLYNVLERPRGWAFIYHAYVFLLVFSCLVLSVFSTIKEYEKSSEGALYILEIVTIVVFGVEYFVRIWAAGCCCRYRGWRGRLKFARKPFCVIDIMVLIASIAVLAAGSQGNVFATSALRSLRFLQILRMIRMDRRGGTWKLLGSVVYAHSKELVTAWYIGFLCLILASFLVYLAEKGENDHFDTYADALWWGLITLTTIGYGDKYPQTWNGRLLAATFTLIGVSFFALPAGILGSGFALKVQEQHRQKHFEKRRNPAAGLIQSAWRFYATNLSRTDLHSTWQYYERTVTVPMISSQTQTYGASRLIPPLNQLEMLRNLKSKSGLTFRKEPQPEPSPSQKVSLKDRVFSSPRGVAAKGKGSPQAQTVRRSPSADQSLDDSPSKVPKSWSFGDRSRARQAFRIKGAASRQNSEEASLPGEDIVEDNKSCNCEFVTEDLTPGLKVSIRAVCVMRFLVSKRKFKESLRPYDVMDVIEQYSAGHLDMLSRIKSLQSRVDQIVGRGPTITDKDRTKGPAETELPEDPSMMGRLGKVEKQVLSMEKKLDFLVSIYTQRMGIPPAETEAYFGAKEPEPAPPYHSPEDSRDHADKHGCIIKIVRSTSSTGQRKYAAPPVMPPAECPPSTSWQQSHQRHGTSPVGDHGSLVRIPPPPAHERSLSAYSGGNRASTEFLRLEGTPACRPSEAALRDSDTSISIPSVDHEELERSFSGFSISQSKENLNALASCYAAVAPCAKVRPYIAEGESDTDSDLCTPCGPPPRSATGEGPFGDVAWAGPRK
KCNQ2 block: rat KCNQ2 potassium channel inhibitors, primary screen, cell-based, CHO-K1, FluxOR thallium flux, B-score. Potassium voltage-gated channel subfamily KQT member 2 (Rattus norvegicus), O88943. 20 min; stronger effect = lower value. B-score at 10 µM. 1.1% of 310,000 active. AID 2156, 2009;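 active = fluorescence ratio B-score at most minus 3 library SDs, with starting brightness B-score within 2 library SDs, cut at about -5.5 in these data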
Active calls of the source: *; i = inactive; nt = no result shown.

SMILES | KCNQ2 pot | KCNQ2 block
Cc1ccc(CN2CCC(C(=O)Nc3cccc(-c4cccc(F)c4)c3)CC2)o1 | nt | i
Cc1ccc2c(CN3CCCc4ccccc43)cc(=O)oc2c1C | nt | i
Cc1ccc(S(=O)(=O)C/N=C(/NC(=S)N(c2ccccc2)c2ccccc2)c2ccccc2)cc1 | -5.9 | -5.9*
Cc1[nH]n(-c2ncc(-c3ccccc3)s2)c(=O)c1C(c1ccc(Cl)cc1)C(C#N)C#N (centres undefined) | -7.2 | -7.2*
COc1cc(-c2nc(-c3ccc4c(c3)-c3ccccc3S4(=O)=O)c(-c3ccccc3)[nH]2)cc(OC)c1OC | -7 | -7*
O=[N+]([O-])c1ccc(-c2csc(N3CCc4ccccc4C3)n2)cc1 | nt | i
Cc1ccc(-c2csc(=S)n2CC(=O)OCC(=O)NCc2ccc(F)cc2)cc1 | nt | i
COc1ccc(N2CC(C(=O)OCC(=O)Nc3cccc(C)c3)CC2=O)cc1 (centres undefined) | nt | i
Cc1ccc(Nc2nc(-c3ccc(C)cc3)c(CC(=O)O)s2)cc1 | 1.7 | i
CC(C)=CC(=O)Nc1ccc(OCc2ccccc2)cc1 | 7.6* | i
O=C(c1ccc(Cl)c(Cl)c1)N1CCC(=O)N(C(COCc2ccc(Cl)cc2)Cc2ccccc2)CC1 (centres undefined) | -5.9 | -5.9*
COc1ccc(/C=N/Nc2nc(N3CCCC3)nc(N3CCCC3)n2)cc1 | nt | i
O=c1cc2c(nn1Cc1c(Cl)cccc1Cl)-c1ccccc1CC2 | 1.6 | i
COc1ccccc1NC(=O)NCC1(N(C)C)CCCCC1 | 1.3 | i
O=C(O)c1oc2ccccc2c1CSc1ccc(Cl)cc1 | 2.9 | i
COc1ccc(NC(=O)COC(=O)CNS(=O)(=O)c2ccc(F)c(F)c2F)cc1OC | 0.09 | i
CCOC(=O)Cn1c(COc2ccccc2OC)[n+](C)c2ccccc21 | 0.52 | i
CC(C)(C)OC(=O)NCCc1nnc(SCc2ccccc2Cl)o1 | nt | i
CCOc1ccccc1-c1ccc(C(=O)NCc2ccccc2)o1 | -5.8 | -5.8*
CCOC(=O)C1=C(C)N(c2ccccc2)C(=O)/C1=C\c1ccco1 | -6 | -6*
COc1cc(C(=O)OC2CC3CCC2(C)C3(C)C)ccc1OC(C)=O (centres undefined) | -5.7 | -5.7*
CCN(CC)C(=O)c1cc2c(=O)oc3ccccc3c2s1 | -6.9 | -6.9*
O=Nc1c(O)[nH]c2ccc(Cl)cc12 | nt | i
CC(C)CN(/C=N/c1sc2c(c1C#N)CCCCC2)CC(C)C | -6.2 | -6.2*
c1cc2ccc3ccc(CN4CCOCC4)c4ccc(c1)c2c34 | 0.02 | i
SMILES | KCNQ2 pot | KCNQ2 block
COc1c(Cl)cc(-c2noc(C)c2C(=O)NCc2ccc3c(c2)OCO3)cc1Cl | 14* | i
CC(C)Cc1ccc(CN2CCCC(NC(=O)c3nn(C)c(=O)c4ccccc34)C2)cc1 (centres undefined) | -7.8 | -7.8*
Cc1cccc(N2CCN(C(=S)NCCc3ccccc3)CC2)c1C | nt | i
Cc1nn(-c2ccccc2)nc1CNC(=O)C1CCC1 | 1.5 | i
COc1ccc(-c2n[nH]c(C)c2-c2cnn(-c3ccccc3)c2)c(O)c1C | nt | i
CCCCC(=O)NC(Nc1nc(C2CC2)cs1)(C(=O)OCC)C(F)(F)F (centres undefined) | nt | i
c1csc(-c2noc(COc3ccc4c(c3)CCCC4)n2)c1 | -6 | -6*
CCSc1nnc(NC(NC(C)=O)(C(F)(F)F)C(F)(F)F)s1 | nt | i
CCCCn1c(SCC(=O)NC2CCCC2)nnc1-c1ccco1 | nt | i
COC(=O)Cc1ccc(N(Cc2ccccc2F)S(=O)(=O)c2ccc(C)cc2)cc1 | -6.6 | -6.6*
CCc1ccc(NC(=O)C(=O)NNC(=O)COc2cccc(OC)c2)cc1 | 6* | i
O=C(CSc1nnc(COc2cccc3ccccc23)o1)N1c2ccccc2CCc2ccccc21 | -8.4 | -8.4*
CC1(c2ccccc2)CC(C)(C)N2C(=O)C3(C(C#N)=C(N)Oc4cc(O)ccc43)c3cccc1c32 (centres undefined) | 2.5 | i
CCC(C)c1ccc(NC(=S)NC2CCN(Cc3ccccc3)CC2)cc1 (centres undefined) | nt | i
CCOc1ccc(NC(=O)CN(c2ccc(OC)c(OC)c2)S(=O)(=O)c2ccc(C)cc2)cc1 | 0.15 | i
Cc1ccccc1OCC(=O)NNC(=O)c1ccc2c(=O)n3c(nc2c1)CCC3 | nt | i
CCOC(=O)CSc1nnc(Cc2ccccc2)n1-c1cccc(Cl)c1 | nt | i
O=S(=O)(c1ccccc1)N1CCC(=NO)CC1 | 1.4 | i
CC(=O)CN1Cc2ccccc2/C1=N\C(=O)Nc1ccccc1 | 1 | i
O=C(O)C1CCC(CNS(=O)(=O)c2ccccc2)CC1 (centres undefined) | nt | i
O=C(CCN1C(=O)[C@@H]2Cc3ccccc3CN2C1=O)Nc1cccc(F)c1 | nt | i
